Laboratory results from PubChem BioAssay.
Calls of active or inactive are those of the source.

Assays:
[1] = binders of probe aFSTL3 on microarray, primary screen, stem cell growth factor project, biochemical, small-molecule microarray, fluorescence 635/667 (AID 1064); conditions: higher = more signal;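 also: measures binding of the biotinylated anti-FSTL3 antibody to printed compounds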
[2] = binders from COS7 lysate, DM2A8 probe, primary screen, torsin A project, cell lysate, small-molecule microarray, fluorescence 635/667 (AID 1065); conditions: higher = more signal, COS7 lysate expressing mutant human TOR1A
[3] = binders of probe aFGF2 on microarray, primary screen, stem cell growth factor project, biochemical, small-molecule microarray, fluorescence 635/667 (AID 1067); conditions: higher = more signal;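 also: measures binding of biotinylated aFGF2 protein to printed compounds on slides; z-score merges feature fluorescence and signal-to-noise across triplicate slides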
[4] = binders of probe aFGF10 on microarray, primary screen, stem cell growth factor project, biochemical, small-molecule microarray, fluorescence 635/667 (AID 1071); conditions: higher = more signal;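 also: score merges 667 nm spot intensity and signal to noise from triplicate slides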
[5] = molecular target: Neurogenic locus notch homolog protein 2 (Homo sapiens) (UniProt Q04721); assay: Notch2 binders on small-molecule microarrays, primary screen, biochemical, small-molecule microarray, 635 nm fluorescence, stem cell growth factors (AID 1073); conditions: Notch2 binding, higher = more signal
[6] = molecular target: Pro-neuregulin-1, membrane-bound isoform (Homo sapiens) (UniProt Q02297); assay: NRG1 binders on small-molecule microarrays, primary screen, psychiatric disease protein project, biochemical, small-molecule microarray, fluorescence 635/667 (AID 1075); conditions: NRG1 binding, 635 nm fluorescence, higher = more signal;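 also: score combines 667 nm spot fluorescence with signal to noise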
[7] = tested on: Neuregulin-1 EGF-like domain; assay: binders of neuregulin-1 EGF-like domain, primary screen, biochemical, small-molecule microarray, 635 nm fluorescence (AID 1081); conditions: small-molecule microarray binding, higher = more signal;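 also: binding of the protein to compounds printed on small-molecule microarray slides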
[8] = FRG1 promoter luciferase signal modulators, primary screen, FRG1 inhibition for FSHD, cell-based, C2C12 myotubes, firefly/Renilla luciferase, luminescence (AID 1084); conditions: higher = more signal, called active from +8 up or from −8 down
[9] = binders of probe aFST on microarray, primary screen, stem cell growth factor project, biochemical, small-molecule microarray, fluorescence 635/667 (AID 1086); conditions: higher = more signal;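 also: score merges 667 nm fluorescence with signal-to-noise of each printed compound spot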
[10] = binders of probe aHhip on microarray, primary screen, stem cell growth factor project, biochemical, small-molecule microarray, fluorescence 635/667 (AID 1087); conditions: higher = more signal;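 also: score merges spot fluorescence at 667nm with spot signal to noise ratio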
[11] = tested on: PRMT1 (protein arginine N-methyltransferase 1); assay: PRMT1 binders on small-molecule microarrays, primary screen, biochemical, small-molecule microarray, 635 nm fluorescence (AID 1088); conditions: small-molecule microarray binding, higher = more signal;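 also: binding of Prmt1 protein to compounds spotted on small-molecule microarray slides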
[12] = yeast growth modulation, basal conditions, primary screen, YJM789 clinical isolate, OD600, 24 h (AID 1089);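 also: growth of clinical yeast isolate S. cerevisiae YJM 789 seeded 1000 cells per well; test concentration not given here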; conditions: S. cerevisiae YJM789 growth, higher = more signal, called active from +8 up or from −8 down
[13] = fission yeast growth modulation, primary screen, strain 972, OD600, 24 h, no modulator (AID 1090);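 also: basal condition with compound alone and no growth modifier present; test concentration not given here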; conditions: S. pombe 972 growth, higher = more signal, called active from +8 up or from −8 down
[14] = S. cerevisiae growth modulation with rapamycin, primary screen, strain BY4716, OD600, 96 h (AID 1091); conditions: higher = more signal, called active from +8 up or from −8 down; also: test concentration not given here
[15] = molecular target: Torsin-1A-interacting protein 2 (Homo sapiens) (UniProt Q8NFQ8); assay: LULL1 binders on small-molecule microarray, primary screen, cell lysate, human LULL1 lysate, 635/667 nm fluorescence (AID 1092); conditions: hLULL1 lysate binding, 635 nm fluorescence, higher = more signal;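 also: probe is lysate of COS7 cells overexpressing human LULL1; score merges per-feature 667 nm fluorescence with signal-to-noise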
[16] = E. coli growth modulation, two-sided OD650, primary screen, E. coli filamentation project, strain DRC41, 24 h (AID 1093); conditions: OD650, 24 h, higher = more signal, called active from +8 up or from −8 down;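 also: MC1000 strain lacking acrAB efflux and sulA so SOS filamentation is blocked; test concentration not given here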
[17] = small-molecule microarray binders of probe aLefty2, primary screen, biochemical, biotinylated probe, 635/667 nm fluorescence (AID 1094); conditions: higher = more signal;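 also: score merges spot fluorescence near 667 nm with spot signal-to-noise ratio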
[18] = tested on: Noggin (protein binding on small-molecule microarray); assay: Noggin binders on small-molecule microarray, primary screen, biochemical, 635/667 nm fluorescence (AID 1095); conditions: 635 nm fluorescence, higher = more signal;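 also: score merges 667 nm feature fluorescence with signal to noise over triplicate slides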
[19] = molecular target: Neurogenic locus notch homolog protein 3 (Homo sapiens) (UniProt Q9UM47); assay: NOTCH3 binders on small-molecule microarray, primary screen, biochemical, 635/667 nm fluorescence (AID 1096); conditions: NOTCH3 binding, 635 nm fluorescence, higher = more signal
[20] = small-molecule microarray binders of probe aEGFR, primary screen, biochemical, biotinylated probe, 635/667 nm fluorescence (AID 1097); conditions: higher = more signal;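 also: probe is a biotinylated anti-EGFR antibody binding compounds printed on slides; score combines fluorescence near 667 nm and signal to noise of each spot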

Sequence of Neurogenic locus notch homolog protein 2 (Homo sapiens) (Q04721 whole entry, looked up, canonical isoform): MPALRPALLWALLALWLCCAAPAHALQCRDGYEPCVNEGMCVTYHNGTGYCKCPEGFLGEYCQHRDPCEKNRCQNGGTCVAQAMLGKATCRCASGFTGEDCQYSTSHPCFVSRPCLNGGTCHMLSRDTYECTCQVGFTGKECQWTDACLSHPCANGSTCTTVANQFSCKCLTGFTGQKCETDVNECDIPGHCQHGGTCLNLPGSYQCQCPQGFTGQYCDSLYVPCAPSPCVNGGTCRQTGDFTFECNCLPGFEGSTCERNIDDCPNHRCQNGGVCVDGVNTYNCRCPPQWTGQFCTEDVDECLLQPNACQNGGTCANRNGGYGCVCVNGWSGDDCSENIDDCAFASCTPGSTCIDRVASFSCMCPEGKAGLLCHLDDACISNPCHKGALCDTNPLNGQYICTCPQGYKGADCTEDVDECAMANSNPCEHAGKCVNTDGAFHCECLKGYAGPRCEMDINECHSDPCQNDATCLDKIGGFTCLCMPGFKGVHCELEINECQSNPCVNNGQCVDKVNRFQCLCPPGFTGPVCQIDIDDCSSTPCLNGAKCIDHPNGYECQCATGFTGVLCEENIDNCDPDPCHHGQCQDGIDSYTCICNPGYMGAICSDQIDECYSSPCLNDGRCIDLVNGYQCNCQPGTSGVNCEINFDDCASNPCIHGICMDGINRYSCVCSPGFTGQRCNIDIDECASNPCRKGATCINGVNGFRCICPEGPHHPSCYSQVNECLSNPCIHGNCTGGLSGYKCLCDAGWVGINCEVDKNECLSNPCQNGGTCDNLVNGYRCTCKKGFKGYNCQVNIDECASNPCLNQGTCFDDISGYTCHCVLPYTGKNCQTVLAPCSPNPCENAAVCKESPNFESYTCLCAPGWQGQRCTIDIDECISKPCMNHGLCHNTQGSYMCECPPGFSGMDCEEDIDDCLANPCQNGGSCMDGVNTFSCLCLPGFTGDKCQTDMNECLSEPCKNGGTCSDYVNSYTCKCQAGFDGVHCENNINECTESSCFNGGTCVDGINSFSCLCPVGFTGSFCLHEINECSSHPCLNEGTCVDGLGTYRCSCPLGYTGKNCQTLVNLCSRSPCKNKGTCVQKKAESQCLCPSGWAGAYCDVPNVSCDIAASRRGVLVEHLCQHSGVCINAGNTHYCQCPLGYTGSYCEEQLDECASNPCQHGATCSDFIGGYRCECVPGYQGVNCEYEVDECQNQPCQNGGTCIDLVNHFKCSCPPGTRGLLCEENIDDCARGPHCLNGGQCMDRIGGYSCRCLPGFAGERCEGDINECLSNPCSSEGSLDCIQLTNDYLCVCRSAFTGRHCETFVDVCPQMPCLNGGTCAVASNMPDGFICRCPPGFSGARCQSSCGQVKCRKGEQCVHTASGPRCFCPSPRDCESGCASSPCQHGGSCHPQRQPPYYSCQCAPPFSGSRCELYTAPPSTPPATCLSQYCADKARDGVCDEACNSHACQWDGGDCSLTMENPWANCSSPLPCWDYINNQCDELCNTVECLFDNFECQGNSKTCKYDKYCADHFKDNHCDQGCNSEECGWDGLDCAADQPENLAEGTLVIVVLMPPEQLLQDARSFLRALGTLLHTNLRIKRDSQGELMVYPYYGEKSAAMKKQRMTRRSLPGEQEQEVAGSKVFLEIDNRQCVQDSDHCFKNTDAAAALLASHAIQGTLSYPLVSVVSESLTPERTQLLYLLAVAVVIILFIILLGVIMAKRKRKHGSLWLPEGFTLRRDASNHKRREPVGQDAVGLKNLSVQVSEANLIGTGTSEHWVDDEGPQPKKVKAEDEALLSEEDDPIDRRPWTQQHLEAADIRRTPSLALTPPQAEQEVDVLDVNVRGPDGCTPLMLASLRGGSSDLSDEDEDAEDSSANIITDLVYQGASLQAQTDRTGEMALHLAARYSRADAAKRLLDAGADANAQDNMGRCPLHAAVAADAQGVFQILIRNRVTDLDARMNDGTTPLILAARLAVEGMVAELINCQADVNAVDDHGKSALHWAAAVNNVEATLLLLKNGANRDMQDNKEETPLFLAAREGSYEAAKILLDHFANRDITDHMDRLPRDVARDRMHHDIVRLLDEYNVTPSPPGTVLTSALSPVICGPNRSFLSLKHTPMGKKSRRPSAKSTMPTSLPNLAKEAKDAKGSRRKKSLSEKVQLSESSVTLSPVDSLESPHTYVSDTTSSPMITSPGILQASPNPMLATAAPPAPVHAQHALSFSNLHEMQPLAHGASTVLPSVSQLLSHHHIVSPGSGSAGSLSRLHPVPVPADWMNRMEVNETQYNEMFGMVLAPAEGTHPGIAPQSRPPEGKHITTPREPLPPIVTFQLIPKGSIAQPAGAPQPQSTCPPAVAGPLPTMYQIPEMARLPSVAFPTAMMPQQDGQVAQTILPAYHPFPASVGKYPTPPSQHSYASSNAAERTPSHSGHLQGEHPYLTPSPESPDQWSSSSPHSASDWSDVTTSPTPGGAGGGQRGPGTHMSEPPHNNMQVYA
Sequence of Torsin-1A-interacting protein 2 (Homo sapiens) (Q8NFQ8 whole entry, looked up): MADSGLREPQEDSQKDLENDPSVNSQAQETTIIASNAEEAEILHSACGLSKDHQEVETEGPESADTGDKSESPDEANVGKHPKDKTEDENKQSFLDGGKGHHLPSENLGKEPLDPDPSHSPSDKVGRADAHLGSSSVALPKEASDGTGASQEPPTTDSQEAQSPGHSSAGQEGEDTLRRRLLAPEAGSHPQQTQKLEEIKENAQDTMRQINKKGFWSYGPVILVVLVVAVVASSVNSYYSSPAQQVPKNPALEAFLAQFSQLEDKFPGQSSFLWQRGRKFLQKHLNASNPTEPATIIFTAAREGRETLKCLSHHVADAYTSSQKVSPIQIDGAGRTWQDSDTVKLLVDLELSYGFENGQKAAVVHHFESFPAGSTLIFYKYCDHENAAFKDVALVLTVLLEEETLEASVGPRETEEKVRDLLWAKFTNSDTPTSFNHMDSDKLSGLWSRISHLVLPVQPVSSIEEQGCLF
Sequence of Pro-neuregulin-1, membrane-bound isoform (Homo sapiens) (Q02297 whole entry, looked up, the tested form may be a part, canonical isoform): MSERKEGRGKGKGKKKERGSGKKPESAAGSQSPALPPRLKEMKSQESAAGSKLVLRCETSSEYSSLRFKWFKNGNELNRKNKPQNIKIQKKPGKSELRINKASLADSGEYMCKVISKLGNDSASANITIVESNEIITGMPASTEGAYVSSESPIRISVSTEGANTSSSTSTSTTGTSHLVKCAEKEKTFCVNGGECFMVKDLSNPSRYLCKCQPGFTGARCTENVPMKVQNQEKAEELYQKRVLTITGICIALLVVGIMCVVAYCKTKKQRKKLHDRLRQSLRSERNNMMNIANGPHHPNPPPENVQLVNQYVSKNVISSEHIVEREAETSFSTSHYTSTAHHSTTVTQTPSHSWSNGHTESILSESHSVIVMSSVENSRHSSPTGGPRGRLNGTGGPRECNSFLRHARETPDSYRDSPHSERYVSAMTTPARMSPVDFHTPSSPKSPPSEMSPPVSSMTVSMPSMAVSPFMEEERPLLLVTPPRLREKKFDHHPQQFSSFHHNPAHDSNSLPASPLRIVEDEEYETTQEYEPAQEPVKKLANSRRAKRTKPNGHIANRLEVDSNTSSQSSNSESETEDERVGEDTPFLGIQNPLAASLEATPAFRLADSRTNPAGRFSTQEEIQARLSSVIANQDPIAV

Row | Compound | composite z-score [1] | composite z-score [2] | composite z-score [3] | composite z-score [4] | composite z-score [5] | composite z-score [6] | composite z-score [7] | z-score [8] | composite z-score [9] | composite z-score [10] | composite z-score [11] | z-score [12] | z-score [13] | z-score [14] | composite z-score [15] | z-score [16] | composite z-score [17] | composite z-score [18] | composite z-score [19] | composite z-score [20]
1 | O=C1O[C@H](c2ccccc2)[C@H](c2ccccc2)N2[C@H]1[C@@H](C(=O)O)[C@]1(C(=O)Nc3ccc(C#CC4=CCCCC4)cc31)[C@H]2c1ccc(O)cc1 | -0.261 | -0.208 | -0.0899 | 0.728 | 0.769 | 0.92 | 1.13 | -0.179 (inactive) | 0.189 | -0.121 | 1.54 | -0.206 (inactive) | -0.113 (inactive) | -0.776 (inactive) | 2.65 | -0.911 (inactive) | 0.0169 | 0.653 | 0.966 | -0.0353
2 | C=CCN1C(=O)[C@@]2(O[C@@H](CCn3cc([C@H](O)c4ccccc4)nn3)[C@H]([Si](C)(C)c3ccc(OC)cc3)[C@H]2C)c2cc(N3CCC3=O)ccc21 | 0.211 | 0.175 | -0.0894 | 0.383 | -0.496 | 0.997 | 1.25 | -1.88 (inactive) | -0.259 | -0.13 | 0.467 | 1.38 (inactive) | 0.95 (inactive) | 2.37 (inactive) | 1.03 | 0.456 (inactive) | -0.11 | 0.711 | -0.681 | -0.183
3 | O=C1N(Cc2ccccc2)c2ccccc2[C@@H]2OC(c3ccc(OCCCO)cc3)=N[C@]12Cc1ccccc1 | 0.677 | -0.603 | 0.06 | 0.569 | 0.848 | -0.329 | 1.19 | -2.82 (inactive) | 0.191 | 0.113 | 1.38 | -0.548 (inactive) | -1.14 (inactive) | 4.88 (inactive) | 2.93 | 0.8 (inactive) | 0.0759 | 0.307 | 0.804 | -0.0391
4 | COC(=O)[C@@]1(Cc2ccc(OC)cc2)[C@H]2c3cc(C(=O)N4CCCC4)n(Cc4cccc5ccccc45)c3C[C@H]2CN1C(=O)c1ccccc1 | 0.176 | -0.214 | 0.401 | 0.672 | 1.8 | 1.42 | 0.831 | -0.404 (inactive) | 0.849 | -0.115 | -0.88 | 0.221 (inactive) | 1.82 (inactive) | 2.29 (inactive) | 3.02 | 0.0929 (inactive) | 0.0082 | 0.15 | 0.981 | 0.087
5 | COC(=O)[C@@]1(Cc2ccc(OC)cc2)[C@H]2c3cc(C(=O)N(C)C)n(CCO)c3C[C@H]2CN1C(=O)c1ccccc1 | 0.494 | 2.56 | 0.152 | -0.359 | 0.993 | 2.13 | -0.139 | 1.63 (inactive) | 0.871 | 0.0365 | -1.15 | -0.809 (inactive) | 0.142 (inactive) | -0.14 (inactive) | 1.96 | -0.285 (inactive) | 0.333 | -1.13 | -0.175 | -0.0521
6 | COCCOC(=O)N1C(=O)[C@@]2(c3cc(C#CCCO)ccc31)[C@H](c1ccccc1OCCO)N1[C@H](c3ccccc3)[C@H](c3ccccc3)OC(=O)[C@H]1[C@@H]2C(=O)Nc1nc2ccccc2s1 | 0.406 | 1.13 | -0.0066 | 0.662 | 1.42 | 1.51 | 1.31 | 1.47 (inactive) | 0.617 | -0.254 | 1.55 | 0.97 (inactive) | 1.42 (inactive) | 2.76 (inactive) | 2.45 | 0.0879 (inactive) | -0.0063 | 1.1 | 1.06 | 0.113
7 | COC(=O)c1ccc([C@H](NC(=O)c2ccco2)[C@]2(C)C[C@H]2C2CCCCC2)cc1 | 0.685 | -0.462 | -0.0301 | -0.11 | 0.329 | 1.12 | -0.808 | -0.622 (inactive) | 0.488 | 2.5 | -1.67 | 0.0339 (inactive) | 0.17 (inactive) | 0.605 (inactive) | 1.45 | -1.49 (inactive) | -0.0986 | -0.586 | -0.436 | -0.192
8 | CC(C)OC(=O)C=C1C[C@@H](c2ccc(C(F)(F)F)cc2)O[C@@H](c2ccc(C(F)(F)F)cc2)O1 | -0.187 | 1.92 | -0.0288 | 0.891 | -0.316 | 1.08 | 1 | 0.337 (inactive) | 0.0006 | -0.214 | 1.16 | -1.84 (inactive) | -7.12 (inactive) | -1.52 (inactive) | 2.66 | 0.374 (inactive) | -0.241 | 0.105 | 0.324 | -0.195
9 | C=C(C)C1CCC(C(O)C2C=CC3C(=O)N(C)C(=O)C3N2N2CCCCC2)CC1 (stereo not given) | 0.207 | -0.222 | 0.118 | 0.82 | 1.62 | 1.45 | 1.24 | 1.17 (inactive) | 1.23 | 0.134 | 1.53 | 1.26 (inactive) | 0.642 (inactive) | 2.25 (inactive) | 3.04 | -0.867 (inactive) | 0.398 | 0.758 | 1.04 | 0.368
10 | CC(C)C(CO)N1C(=O)[C@@H]2C3C(=O)OCCC/C=C\[C@H]3OC23C=CCN(C(C)(C)C)C(=O)[C@@H]13 (stereo not given in full) | -0.0102 | -0.311 | -0.133 | -0.394 | -1.02 | -0.596 | 1.06 | -0.241 (inactive) | -0.418 | 0.0274 | -0.429 | 0.465 (inactive) | -0.415 (inactive) | 0.0032 (inactive) | 0.895 | -0.787 (inactive) | -0.259 | -0.733 | -0.354 | -0.259
